Bioassay records from PubChem.
Most compounds without a hit are left out; they make up all but 5.9% or so of the library.
HSF1 activator – increases HSF-1 driven luciferase reporter signal | NIH3T3-HGL HSF-1 luciferase reporter, MG132, 8 h; 100% = twice DMSO control signal | activation, % at 9 µM | 1.7% of 300,000 active;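 active = mean replicate activation of at least 50% with a set share of replicates each reaching 50%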;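 note: 0% = median of the neutral control wells and 100% = twice that signal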
AHR act – activators of human aryl hydrocarbon receptor; 2.5% of 320,000 active; AHR-responsive luciferase reporter cells, luminescence; activation, % at 5 µM; in the data active = activation above about 47%;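 note: 0% = vehicle wells and 100% = reference agonist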
Target sequence (P35869 whole entry, looked up): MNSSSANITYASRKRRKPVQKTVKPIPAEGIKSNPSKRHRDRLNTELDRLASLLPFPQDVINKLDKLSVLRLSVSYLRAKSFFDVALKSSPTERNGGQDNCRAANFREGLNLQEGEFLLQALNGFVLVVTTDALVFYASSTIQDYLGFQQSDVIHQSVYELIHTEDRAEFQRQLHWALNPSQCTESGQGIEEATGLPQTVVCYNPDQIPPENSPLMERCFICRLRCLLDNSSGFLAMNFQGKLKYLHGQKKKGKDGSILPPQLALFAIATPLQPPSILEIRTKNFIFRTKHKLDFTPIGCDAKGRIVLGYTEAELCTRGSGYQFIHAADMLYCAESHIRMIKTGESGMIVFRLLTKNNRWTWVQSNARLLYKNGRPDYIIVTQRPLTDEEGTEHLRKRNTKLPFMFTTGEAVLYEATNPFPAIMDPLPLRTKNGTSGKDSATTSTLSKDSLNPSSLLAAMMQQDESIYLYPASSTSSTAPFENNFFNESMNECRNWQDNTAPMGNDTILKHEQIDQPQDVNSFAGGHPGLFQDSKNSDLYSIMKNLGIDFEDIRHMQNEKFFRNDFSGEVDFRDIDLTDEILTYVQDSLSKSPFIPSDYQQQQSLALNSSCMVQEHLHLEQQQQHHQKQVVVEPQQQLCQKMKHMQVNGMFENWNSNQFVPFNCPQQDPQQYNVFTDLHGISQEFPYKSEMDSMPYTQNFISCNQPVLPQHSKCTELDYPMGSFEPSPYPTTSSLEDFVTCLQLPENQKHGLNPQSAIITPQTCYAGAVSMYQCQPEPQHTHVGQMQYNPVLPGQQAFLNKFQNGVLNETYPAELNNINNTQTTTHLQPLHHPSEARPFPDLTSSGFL
GAA850 FXN act – frataxin GAA850 promoter activation | activation, % at 6 µM | HEK293 lucGAA850 FXN promoter luciferase reporter, 24 h; percent of 10 µM SAHA response | 0.56% of 360,000 active | AID 540364;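 active = activation above the average of all compounds screened plus 3 SD, cutoff fixed separately per campaign, cut at about 7.5% in these data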;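 note: 0% = DMSO wells and 100% = 10 µM SAHA wells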
HSP90 refold inh – HSP90 refolding inhibition in rabbit reticulocyte lysate. inhibition, % at 5.6 µM. 0.91% of 290,000 active. luciferase refolding luminescence, 3 h;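 active = inhibition above the screen-wide mean plus 3 SD, computed separately per campaign, cut at about 16% in these data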;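 note: 0% = DMSO wells and 100% = 60 µM geldanamycin wells; inhibitors lower the luminescence because luciferase stays unfolded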
HSF1 inhib – HSF1 inhibition; AID 2098; NIH3T3-HGL HSE-luciferase, MG132-induced, luminescence 8 h; active compounds read low; activity change, negative = inhibition, % at 7.5 µM (by protocol); 0.77% of 300,000 active;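 active = more than half of replicate wells show activity change below -50%, luminescence cut by over half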;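 note: luciferase reports HSF-1 transcriptional activity via heat shock element; 0% = median of DMSO wells and -100% = zero luminescence signal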
DAX1 inh – inhibits human nuclear receptor DAX1; HEK293 Gal4-DAX1 luciferase reporter, luminescence; 0.99% of 340,000 active; inhibition, % at 6.75 µM; P51843;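 active = inhibition above the mean over all tested compounds plus 3 SD, cut at about 4.2% in these data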;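 note: 0% = DAX1-transfected cells with DMSO and 100% = empty-vector control cells with DMSO; inhibition shows as a rise in luminescence from relieved DAX1 repression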
* marks the source's active call; other numbers are inactive results; x = not tested or not shown.

SMILES	HSF1 activator	AHR act	GAA850 FXN act	HSP90 refold inh	HSF1 inhib	DAX1 inh
CN1C(=O)/C(=C/c2ccccc2OCc2cccc(F)c2)N(C)C1=S	17.1	50.4*	-0.4	-2.0	7.0	-1.2
O=C(O)c1ccc(-c2nc(-c3ccccc3)c(-c3cccs3)[nH]2)cc1	22.5	7.0	2.8	-3.0	11.9	-2.6
CCCC(C)NC(=O)C1c2ccccc2Oc2ccccc21 (stereo unspecified)	-66.8	-0.5	-0.8	0.5	-61.3*	-0.2
Cc1cc(C)c2c(N)c(C(=O)N/N=C/c3ccccc3)sc2n1	16.9	-7.5	2.6	-0.8	7.3	8.7*
CN(C)c1ccc(/C=C/c2ccc3ccccc3n2)cc1	-87.2	7.9	-12.1	83.6*	-84.9*	-5.1
O=C1C(=Cc2cccs2)C(=O)c2ccccc21	-5.4	12.2	1.3	-1.4	1.7	-0.2
COc1cc(OC)cc(C(=O)NCCNc2nc3cc(C)cc(C)c3cc2C#N)c1	15.1	3.2	2.2	-2.6	12.2	0.1
CC1CCCC(NC(=O)NC(=O)COC(=O)c2ccc(O)cc2O)C1C (stereo unspecified)	x	-0.6	-0.9	x	x	0.4
Oc1ccc(/C=C/c2ccc3ccccc3n2)cc1	-33.7	-1.9	-3.6	23.6*	-20.0	-7.5
Cc1ccc(NC(=O)c2cccnc2)cc1S(=O)(=O)N(C)C	1.1	8.4	1.4	1.1	-0.5	-0.5
c1ccc(CCNCCCOc2cccc3ccccc23)cc1	5.9	4.2	2.3	-1.8	-9.1	0.3
N=c1c(S(=O)(=O)c2ccc(Br)cc2)cc2c(=O)n3ccccc3nc2n1C1CCCC1	54.7*	2.0	1.7	4.0	24.0	-0.2
COc1cc(OC)c(OC)cc1/C=C1/Cc2ccccc2C1=O	7.1	7.4	-0.4	-0.4	0.4	0.2
Cc1ccccc1Cn1nnc(-c2ccc(C(=O)O)cc2)n1	-1.1	-0.9	3.3	1.2	-3.6	-0.3
COc1ccc(OC)c(C2C(C(=O)Nc3nc4ccccc4s3)=C(C)NC3=C2C(=O)CCC3)c1 (stereo unspecified)	74.9*	15.4	1.6	3.3	38.1	1.0
Cc1ccc(C(=O)Cn2nnc3ccccc32)cc1	66.7*	0.0	2.1	2.6	26.0	0.4
Cc1cccc(NCC(=O)N/N=C\c2c[nH]c3ccccc23)c1	13.0	77.5*	-1.5	-1.0	-0.5	-0.1
Cn1c(N/N=C/c2cc3ccccc3nc2Cl)nc2ccccc21	-50.3	41.8	4.1	3.4	-46.3	-1.7
CC1(C)CC(=O)C=C(Nc2ccc(Cl)c(Br)c2)C1	7.9	67.5*	2.2	4.6	4.1	-0.9
CC1(C)CC(=O)C=C(Nc2ccc(Cl)cc2)C1	7.2	2.5	-0.3	3.1	1.3	0.2
O=C1CC(c2ccc(Cl)c([N+](=O)[O-])c2)c2ccc3ccccc3c2N1 (stereo unspecified)	-72.3	3.8	1.9	1.5	-64.8*	-1.0
Cc1sc(NC(=O)/C=C/c2ccco2)c(C(=O)O)c1C	-14.9	3.6	6.1	3.3	4.2	2.1
O=C(Nc1nnc(Cc2ccc([N+](=O)[O-])cc2)s1)c1ccc2c(c1)OCO2	3.7	54.9*	1.6	1.0	-5.5	-0.6
O=C(CNc1ccccc1F)Nc1cccc2ccccc12	20.2	4.2	-2.0	-1.4	0.6	1.1
O=c1[nH]c(CSc2ccccn2)nc2ccccc12	75.0*	17.7	5.0	0.8	34.5	1.2
SMILES	HSF1 activator	AHR act	GAA850 FXN act	HSP90 refold inh	HSF1 inhib	DAX1 inh
CCOC(=O)CN1C(=O)S/C(=C\c2ccc(-c3cccc(C(=O)O)c3C)o2)C1=O	15.1	1.8	2.1	x	0.8	x
Cn1c(CNC(=O)c2ccccc2F)cc2ccccc21	1.0	49.5*	3.3	-2.3	-10.0	1.2
CCN(C(=O)CCc1nc(-c2ccccc2F)no1)c1cc(OC)ccc1OC	16.6	x	-0.3	1.2	5.3	-1.4
Clc1ccc(-n2nnnc2CN2CCOCC2)cc1	10.5	-0.9	2.4	0.3	-1.7	6.0*
O=c1c(/C=N\NS(=O)(=O)c2ccccc2)coc2ccc(Cl)cc12	-79.2	0.3	-1.1	1.2	-75.0*	0.2
CCN1CCN(CCCNC(=O)C2CCN(c3nnc(-n4c(C)ccc4C)s3)CC2)CC1	-5.7	51.4*	1.6	-4.8	-0.7	1.4
Clc1ccc(Cl)c2sc(N3CCOCC3)nc12	14.5	29.4	2.5	-1.5	9.2	-1.9
O=C(NCCc1ccccc1O)c1cc2c(cc1[N+](=O)[O-])OCO2	x	x	-0.8	x	x	1.2
COc1ccc(Nc2nc(N)nc(COc3ccc(OC)cc3)n2)cc1	0.6	60.2*	1.2	-2.8	6.3	0.1
O=C(NNS(=O)(=O)c1ccccc1)c1ccc(S(=O)(=O)N2CCCCC2)cc1	7.8	0.6	2.8	0.1	-6.8	-1.1
Cc1ccc(-c2cc(-c3n[nH]c(=S)o3)c3ccccc3n2)cc1	-6.0	5.2	2.9	2.3	0.5	1.0
Cc1ccc2c(c1)[nH]c1c(=O)n(Cc3ccccn3)cnc12	13.6	49.1*	4.0	-2.8	-1.8	0.5
Cc1csc(=O)n1CCC(=O)OCC(=O)Nc1ccc(Cl)cn1	-9.1	0.2	0.5	x	-5.1	0.6
COC(=O)CCCCCCCC(=O)Nc1nnc(C(F)(F)F)s1	13.1	8.4	-0.9	0.2	-1.4	6.1*
O=C(Nc1cccc(Cl)c1)OCCOC(=O)Nc1cccc(Cl)c1	x	x	0.3	x	x	-1.5
CC(=O)c1c(C)[nH]c(C(=O)OCC(=O)c2c(N)n(C)c(=O)n(C)c2=O)c1C	3.4	-2.6	x	1.5	1.0	x
Cc1ccc(N=Nc2ccc(O)cc2)c(Br)c1	61.5*	9.5	5.5	-1.8	20.5	2.4
CCc1ccc(NC(=O)CSc2nnc(Cc3cccn3C)n2-c2ccc(OC)cc2)cc1	24.2	3.8	0.4	3.5	8.2	4.7*
CCOC(=O)/C(=C/c1ccc(N2CCC(c3ccccc3)=N2)cc1)C(C)=O	32.6	x	-13.3	3.1	22.2	-1.3
COc1cccc(C(=O)c2cc3cc(Cl)ccc3[nH]2)c1	6.9	16.0	2.5	4.6	28.2	3.3
Cc1ccc(SCC2=NN(c3nc(C)cc(C)n3)C(=O)C2)cc1	33.3	0.5	1.4	4.4	5.0	0.9
O=S(=O)(NC1C2CC3CC(C2)CC1C3)c1ccc(F)cc1 (stereo unspecified)	x	x	2.4	x	x	-0.9
Cc1ccc(OCCSc2ncccn2)c(C)c1	61.8*	x	3.8	2.0	36.1	5.1*
COc1cc(/C=C/[N+](=O)[O-])ccc1OC(=O)/C=C/c1ccc(F)cc1	70.3*	0.3	8.7*	10.2	60.1	1.2
